Inconclusive results are not listed. Active and inactive are the calls of the source. The calls were made as follows, unless noted: active = hit-call score of the fitted dose curve at least 0.9, where 1 is the maximum; inconclusive = response in the unintended direction; inactive = score below 0.9.
Assays:
[1] = IUF_NPC5_oligodendrocyte_differentiation_120hr: Leibniz Research Institute for Environmental Medicine (IUF) 120-hour Oligodendrocyte Differentiation Assay (NPC5) (AID 2284304);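 also: share of O4-positive cells among Hoechst nuclei found by CNN image analysis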
Method in brief: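 Primary human fetal (GW 16-19) neural progenitor spheres (0.3 mm) plated on poly-D-lysine/laminin in N2 differentiation medium, exposed from day 0 for 120 h with half-medium refresh at day 3; O4-positive cells as percent of Hoechst nuclei, CNN-identified, versus DMSO.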

[2] = IUF_NPC2-5_cytotoxicity_72hr: Cytotoxicity Assessment at 72 hours in the Leibniz Research Institute for Environmental Medicine (IUF) Neural Progenitor Cell Migration and Differentiation Assay for Cytotoxicity (NPC2-5) (AID 2284306);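 also: LDH release into supernatant measured by resorufin fluorescence marking membrane damage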
Method in brief: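 Membrane integrity loss was scored from fluorescence (RFU) of resorufin generated by LDH in culture supernatant, 72 h after dosing. Differentiating human progenitor spheres received seven serial compound concentrations alongside a solvent control.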

[3] = IUF_NPC2-5_cytotoxicity_120hr: Cytotoxicity Assessment at 120 hours in the Leibniz Research Institute for Environmental Medicine (IUF) Neural Progenitor Cell Migration and Differentiation Assay (NPC2-5) (AID 2284307)
Method in brief: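 Human fetal neural progenitor spheres (0.3 mm, GW 16-19 cortex) were plated on poly-D-lysine/laminin in N2 differentiation medium and exposed for 120 h, with half-medium refresh at day 3. LDH release into supernatant was read by resorufin fluorescence.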

[4] = IUF_NPC2-5_cell_number_120hr: Cell Number Assessment at 120 hours in the Leibniz Research Institute for Environmental Medicine (IUF) Neural Progenitor Cell Migration and Differentiation Assay (NPC2-5) (AID 2284308; active = hit-call score of the fitted dose curve at least 0.9, where 1 is the maximum; inactive = score below 0.9;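 also: count of Hoechst-stained nuclei in migration zone around plated human neural progenitor spheres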)
Method in brief: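 Primary human fetal neural progenitor spheres (GW 16-19, 0.3 mm) plated on poly-D-lysine/laminin in N2 differentiation medium, exposed from day 0 for 120 h with half-medium refresh at day 3; Hoechst-positive nuclei counted in migration area versus DMSO control.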

[5] = IUF_NPC2-5_viability_120hr: Viability Assessment at 120 hours in the Leibniz Research Institute for Environmental Medicine (IUF) Neural Progenitor Cell Migration and Differentiation Assay (NPC2-5) (AID 2284312; active = hit-call score of the fitted dose curve at least 0.9, where 1 is the maximum; inactive = score below 0.9)
Protocol: IUF_NPC2-5 is a cell-based, multiplexed assay that uses hNPC, a human primary neural progenitor cells, with measurements taken at 72 or 120 hours after chemical dosing in a 96-well plate. Human neural progenitor cells (hNPC) are generated from human fetal brain cortex at gestational week (GW) 16-19. In the neural progenitor cell migration and differentiation assay (NPC2-5), hNPCs grown as spheres are plated on an extracellular matrix and migrate and differentiate out of the sphere core. The processes radial glia migration, neuronal and oligodendrocyte migration as well as neuronal differentiation, neuronal morphology and oligodendrocyte differentiation are studied using automated phase contrast imaging and automated fluorescence imaging in combination with high content image analysis. In parallel, the cell viability is assessed using an alamar blue viability assay and the cytotoxicity using a lactate dehydrogenase dependent membrane integrity assay.IUF_NPC2-5_viability_120hr is one of 12 assay components measured from the IUF_NPC2-5 assay. It is designed to measure cell viability assessed as mitochondria-dependent reduction of resazurin to resorufin using the alamar blue viability assay. The viability is measured as a fluorescence signal (relative fluorescence unit) in a multiplate reader. […]

[6] = IUF_NPC4_neurite_area_120hr: Leibniz Research Institute for Environmental Medicine (IUF) 120-hour Neuronal Morphology Assay for Neurite Area (NPC4) (AID 2284305)
Method in brief: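 Neurite area is read out as the mean pixel area, excluding nuclei, of skeletonized TUBB3-positive neurons imaged after 120 h. Primary human neural progenitor spheres differentiated on poly-D-lysine/laminin with compound present from day 0. Activity was referenced to DMSO controls.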

Measured: outcome

CC1(C)S[C@@H]2[C@H](NC(=O)COc3ccccc3)C(=O)N2[C@H]1C(=O)O
not listed: [6]
inactive: all other assays above

Nc1ncn([C@@H]2O[C@H](CO)[C@@H](O)[C@H]2O)c(=O)n1
not listed: [1]
inactive: all other assays above
